In PubChem BioAssay:
The source made the active and inactive calls.

Experiments:
[1] = binders of probe aFSTL3 on microarray, primary screen, stem cell growth factor project, biochemical, small-molecule microarray, fluorescence 635/667 (AID 1064); conditions: higher = more signal;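 note: measures binding of the biotinylated anti-FSTL3 antibody to printed compounds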
[2] = binders from COS7 lysate, DM2A8 probe, primary screen, torsin A project, cell lysate, small-molecule microarray, fluorescence 635/667 (AID 1065); conditions: higher = more signal, COS7 lysate expressing mutant human TOR1A
[3] = binders of probe aFGF2 on microarray, primary screen, stem cell growth factor project, biochemical, small-molecule microarray, fluorescence 635/667 (AID 1067); conditions: higher = more signal;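 note: measures binding of biotinylated aFGF2 protein to printed compounds on slides; z-score merges feature fluorescence and signal-to-noise across triplicate slides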
[4] = binders of probe aFGF10 on microarray, primary screen, stem cell growth factor project, biochemical, small-molecule microarray, fluorescence 635/667 (AID 1071); conditions: higher = more signal;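 note: score merges 667 nm spot intensity and signal to noise from triplicate slides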
[5] = target: Neurogenic locus notch homolog protein 2 (Homo sapiens) (UniProt Q04721); assay: Notch2 binders on small-molecule microarrays, primary screen, biochemical, small-molecule microarray, 635 nm fluorescence, stem cell growth factors (AID 1073); conditions: Notch2 binding, higher = more signal
[6] = target: Pro-neuregulin-1, membrane-bound isoform (Homo sapiens) (UniProt Q02297); assay: NRG1 binders on small-molecule microarrays, primary screen, psychiatric disease protein project, biochemical, small-molecule microarray, fluorescence 635/667 (AID 1075); conditions: NRG1 binding, 635 nm fluorescence, higher = more signal;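 note: score combines 667 nm spot fluorescence with signal to noise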
[7] = system: Neuregulin-1 EGF-like domain; assay: binders of neuregulin-1 EGF-like domain, primary screen, biochemical, small-molecule microarray, 635 nm fluorescence (AID 1081); conditions: small-molecule microarray binding, higher = more signal;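 note: binding of the protein to compounds printed on small-molecule microarray slides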
[8] = FRG1 promoter luciferase signal modulators, primary screen, FRG1 inhibition for FSHD, cell-based, C2C12 myotubes, firefly/Renilla luciferase, luminescence (AID 1084); conditions: higher = more signal, called active from +8 up or from −8 down
[9] = binders of probe aFST on microarray, primary screen, stem cell growth factor project, biochemical, small-molecule microarray, fluorescence 635/667 (AID 1086); conditions: higher = more signal;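 note: score merges 667 nm fluorescence with signal-to-noise of each printed compound spot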
[10] = binders of probe aHhip on microarray, primary screen, stem cell growth factor project, biochemical, small-molecule microarray, fluorescence 635/667 (AID 1087); conditions: higher = more signal;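 note: score merges spot fluorescence at 667nm with spot signal to noise ratio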
[11] = system: PRMT1 (protein arginine N-methyltransferase 1); assay: PRMT1 binders on small-molecule microarrays, primary screen, biochemical, small-molecule microarray, 635 nm fluorescence (AID 1088); conditions: small-molecule microarray binding, higher = more signal;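 note: binding of Prmt1 protein to compounds spotted on small-molecule microarray slides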
[12] = yeast growth modulation, basal conditions, primary screen, YJM789 clinical isolate, OD600, 24 h (AID 1089);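 note: growth of clinical yeast isolate S. cerevisiae YJM 789 seeded 1000 cells per well; test concentration not given here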; conditions: S. cerevisiae YJM789 growth, higher = more signal, called active from +8 up or from −8 down
[13] = fission yeast growth modulation, primary screen, strain 972, OD600, 24 h, no modulator (AID 1090);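 note: basal condition with compound alone and no growth modifier present; test concentration not given here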; conditions: S. pombe 972 growth, higher = more signal, called active from +8 up or from −8 down
[14] = S. cerevisiae growth modulation with rapamycin, primary screen, strain BY4716, OD600, 96 h (AID 1091); conditions: higher = more signal, called active from +8 up or from −8 down; note: test concentration not given here
[15] = target: Torsin-1A-interacting protein 2 (Homo sapiens) (UniProt Q8NFQ8); assay: LULL1 binders on small-molecule microarray, primary screen, cell lysate, human LULL1 lysate, 635/667 nm fluorescence (AID 1092); conditions: hLULL1 lysate binding, 635 nm fluorescence, higher = more signal;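 note: probe is lysate of COS7 cells overexpressing human LULL1; score merges per-feature 667 nm fluorescence with signal-to-noise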
[16] = E. coli growth modulation, two-sided OD650, primary screen, E. coli filamentation project, strain DRC41, 24 h (AID 1093); conditions: OD650, 24 h, higher = more signal, called active from +8 up or from −8 down;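 note: MC1000 strain lacking acrAB efflux and sulA so SOS filamentation is blocked; test concentration not given here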

Pro-neuregulin-1, membrane-bound isoform (Homo sapiens), sequence (Q02297 whole entry, looked up, the tested form may be a part, canonical isoform): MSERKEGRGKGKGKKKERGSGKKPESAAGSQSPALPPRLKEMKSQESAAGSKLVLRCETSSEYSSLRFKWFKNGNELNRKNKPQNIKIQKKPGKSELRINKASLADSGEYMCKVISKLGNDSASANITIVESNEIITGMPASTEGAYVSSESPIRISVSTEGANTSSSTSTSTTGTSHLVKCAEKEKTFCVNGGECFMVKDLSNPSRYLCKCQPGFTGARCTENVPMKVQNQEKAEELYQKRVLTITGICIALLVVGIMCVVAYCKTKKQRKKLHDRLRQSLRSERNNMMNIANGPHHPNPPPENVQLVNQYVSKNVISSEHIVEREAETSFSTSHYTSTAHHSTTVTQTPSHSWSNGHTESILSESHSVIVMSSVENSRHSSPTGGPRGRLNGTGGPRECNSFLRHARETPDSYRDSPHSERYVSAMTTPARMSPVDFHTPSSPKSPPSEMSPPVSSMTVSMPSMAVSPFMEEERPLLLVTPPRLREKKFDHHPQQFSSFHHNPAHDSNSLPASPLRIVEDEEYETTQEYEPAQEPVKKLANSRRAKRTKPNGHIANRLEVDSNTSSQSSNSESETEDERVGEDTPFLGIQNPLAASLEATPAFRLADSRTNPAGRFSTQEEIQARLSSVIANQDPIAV
Neurogenic locus notch homolog protein 2 (Homo sapiens), sequence (Q04721 whole entry, looked up, canonical isoform): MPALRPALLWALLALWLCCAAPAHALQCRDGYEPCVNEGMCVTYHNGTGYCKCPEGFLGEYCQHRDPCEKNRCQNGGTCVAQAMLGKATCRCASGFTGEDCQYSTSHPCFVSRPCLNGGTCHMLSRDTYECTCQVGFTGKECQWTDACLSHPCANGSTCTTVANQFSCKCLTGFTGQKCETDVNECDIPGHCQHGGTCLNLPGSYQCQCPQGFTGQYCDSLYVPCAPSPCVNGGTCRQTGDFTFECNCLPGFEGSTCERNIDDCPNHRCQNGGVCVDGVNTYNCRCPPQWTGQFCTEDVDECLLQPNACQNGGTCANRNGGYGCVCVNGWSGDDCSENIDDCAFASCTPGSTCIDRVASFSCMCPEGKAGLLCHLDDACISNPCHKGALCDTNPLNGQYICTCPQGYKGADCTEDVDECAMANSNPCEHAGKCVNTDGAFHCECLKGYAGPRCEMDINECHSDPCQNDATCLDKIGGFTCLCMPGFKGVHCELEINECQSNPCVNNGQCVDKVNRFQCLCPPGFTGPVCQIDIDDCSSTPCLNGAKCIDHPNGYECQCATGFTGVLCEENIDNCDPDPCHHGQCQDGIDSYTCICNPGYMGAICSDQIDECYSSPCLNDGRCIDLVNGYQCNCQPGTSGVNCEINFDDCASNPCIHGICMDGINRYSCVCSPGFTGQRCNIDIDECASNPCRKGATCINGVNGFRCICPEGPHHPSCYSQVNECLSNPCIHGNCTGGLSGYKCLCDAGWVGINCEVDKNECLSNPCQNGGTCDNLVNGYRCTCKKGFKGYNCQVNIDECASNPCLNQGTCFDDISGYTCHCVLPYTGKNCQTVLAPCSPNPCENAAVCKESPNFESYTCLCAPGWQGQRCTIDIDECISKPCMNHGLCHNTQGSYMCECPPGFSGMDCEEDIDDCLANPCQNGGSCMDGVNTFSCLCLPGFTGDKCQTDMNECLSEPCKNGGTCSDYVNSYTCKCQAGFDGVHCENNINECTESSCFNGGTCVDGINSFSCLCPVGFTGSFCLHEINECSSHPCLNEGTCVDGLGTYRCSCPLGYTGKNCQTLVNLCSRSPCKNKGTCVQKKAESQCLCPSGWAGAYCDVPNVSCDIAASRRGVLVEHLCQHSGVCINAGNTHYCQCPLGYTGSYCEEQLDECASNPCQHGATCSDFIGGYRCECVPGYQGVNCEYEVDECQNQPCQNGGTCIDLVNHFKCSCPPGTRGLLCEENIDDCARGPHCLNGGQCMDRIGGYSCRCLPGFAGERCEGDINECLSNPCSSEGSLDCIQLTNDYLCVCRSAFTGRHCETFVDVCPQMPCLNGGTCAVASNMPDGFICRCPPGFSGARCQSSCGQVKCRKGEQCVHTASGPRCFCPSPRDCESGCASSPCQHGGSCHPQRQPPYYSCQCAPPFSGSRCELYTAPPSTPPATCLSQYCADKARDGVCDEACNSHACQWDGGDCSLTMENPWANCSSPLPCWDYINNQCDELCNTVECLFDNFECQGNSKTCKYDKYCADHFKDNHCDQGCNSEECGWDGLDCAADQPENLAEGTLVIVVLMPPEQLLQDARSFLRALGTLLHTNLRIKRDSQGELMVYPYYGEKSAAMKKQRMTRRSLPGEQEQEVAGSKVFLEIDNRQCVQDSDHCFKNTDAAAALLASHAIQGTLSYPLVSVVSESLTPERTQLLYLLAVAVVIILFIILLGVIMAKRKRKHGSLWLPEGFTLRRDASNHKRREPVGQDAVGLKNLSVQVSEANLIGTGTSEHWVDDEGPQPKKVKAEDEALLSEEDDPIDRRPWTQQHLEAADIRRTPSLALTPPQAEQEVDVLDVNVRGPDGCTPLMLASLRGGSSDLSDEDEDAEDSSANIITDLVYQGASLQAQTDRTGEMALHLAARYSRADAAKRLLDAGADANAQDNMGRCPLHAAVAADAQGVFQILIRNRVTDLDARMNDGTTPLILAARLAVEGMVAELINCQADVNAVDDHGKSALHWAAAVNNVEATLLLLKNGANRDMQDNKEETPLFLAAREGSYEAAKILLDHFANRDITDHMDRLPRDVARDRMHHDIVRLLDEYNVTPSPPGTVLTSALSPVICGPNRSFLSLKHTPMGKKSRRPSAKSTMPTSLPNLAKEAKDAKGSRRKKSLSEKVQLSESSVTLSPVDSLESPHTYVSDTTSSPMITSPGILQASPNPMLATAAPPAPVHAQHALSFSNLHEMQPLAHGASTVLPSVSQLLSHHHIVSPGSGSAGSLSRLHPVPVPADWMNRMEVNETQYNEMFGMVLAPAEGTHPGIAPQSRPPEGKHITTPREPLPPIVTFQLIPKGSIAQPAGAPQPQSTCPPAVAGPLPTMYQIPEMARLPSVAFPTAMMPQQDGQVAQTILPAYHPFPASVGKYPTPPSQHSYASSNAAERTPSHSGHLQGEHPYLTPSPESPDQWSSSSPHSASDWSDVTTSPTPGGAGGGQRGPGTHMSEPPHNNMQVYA
Torsin-1A-interacting protein 2 (Homo sapiens), sequence (Q8NFQ8 whole entry, looked up): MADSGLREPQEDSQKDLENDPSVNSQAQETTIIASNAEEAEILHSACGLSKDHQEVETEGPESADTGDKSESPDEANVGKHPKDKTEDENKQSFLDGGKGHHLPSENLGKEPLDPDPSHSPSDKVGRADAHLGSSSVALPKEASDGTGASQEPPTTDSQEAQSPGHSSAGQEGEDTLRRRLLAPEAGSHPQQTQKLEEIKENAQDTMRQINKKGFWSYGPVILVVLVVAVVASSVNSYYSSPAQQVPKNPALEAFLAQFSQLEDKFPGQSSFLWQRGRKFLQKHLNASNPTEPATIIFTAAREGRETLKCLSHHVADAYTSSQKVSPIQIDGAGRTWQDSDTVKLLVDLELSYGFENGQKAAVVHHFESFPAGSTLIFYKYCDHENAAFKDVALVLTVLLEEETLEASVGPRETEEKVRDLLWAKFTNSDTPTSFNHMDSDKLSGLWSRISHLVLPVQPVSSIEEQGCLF

Row | Compound | composite z-score [1] | composite z-score [2] | composite z-score [3] | composite z-score [4] | composite z-score [5] | composite z-score [6] | composite z-score [7] | z-score [8] | composite z-score [9] | composite z-score [10] | composite z-score [11] | z-score [12] | z-score [13] | z-score [14] | composite z-score [15] | z-score [16]
1 | CC(C)C(=C=CC[C@@H](O)c1ccc(CO)o1)CCO | -0.416 | 0.443 | 0.007 | 0.768 | -0.298 | 0.632 | 1.19 | 0.136 (inactive) | -0.304 | 0.065 | 0.821 | 1.15 (inactive) | -1.09 (inactive) | -0.24 (inactive) | 1.28 | 1.17 (inactive)
2 | C=C(COC)/C(=C/C[C@H](OC(C)=O)c1ccc(CO)o1)c1cnc2ccccc2c1 | -0.17 | 1.29 | -0.0316 | 0.665 | 1.4 | 0.64 | 1.01 | -0.524 (inactive) | 0.314 | -0.0024 | 1.41 | -0.342 (inactive) | -0.897 (inactive) | -1.06 (inactive) | 2.48 | 1.15 (inactive)
3 | O=c1n(-c2ccccc2)c(=O)n2n1CC(COc1ccccc1)=C1[C@@H](CCc3ccccc3)OB(O)C[C@@H]12 | -0.62 | -0.128 | -0.031 | 0.96 | 0.893 | 0.97 | 0.706 | -4.24 (inactive) | 0.642 | 0.0524 | 1.42 | 0.173 (inactive) | -3.03 (inactive) | -1.44 (inactive) | 1.39 | 1.92 (inactive)
4 | COC(=O)C(CC#Cc1ccc2c(c1)[C@]1(C(=O)N2)[C@H](C(=O)O)[C@H]2C(=O)O[C@H](c3ccccc3)[C@H](c3ccccc3)N2[C@@H]1c1ccc(OCCO)cc1)C(=O)OC | -0.0148 | 1.74 | -0.0144 | 0.767 | 1.17 | 2.11 | 1.31 | -1.19 (inactive) | 0.6 | -0.0994 | 1.55 | 0.299 (inactive) | -1.91 (inactive) | -1.38 (inactive) | 3.03 | 3.49 (inactive)
5 | COc1ccc([Si](C)(C)[C@H]2[C@H](CC(=O)N(CCO)Cc3ccccc3)O[C@@]3(C(=O)N(Cc4ccc(N5CCOC5=O)cc4)c4ccccc43)[C@@H]2C)cc1 | 0.0147 | 0.285 | -0.105 | 0.202 | 0.135 | 0.869 | 1.01 | -2.95 (inactive) | -0.158 | -0.0618 | 0.92 | 0.473 (inactive) | 0.273 (inactive) | 3.26 (inactive) | 1.98 | 1.46 (inactive)
6 | C=CCC(OC(C)=O)[C@@H]1[C@@H](N(Cc2ccc(-c3cccc(C(F)(F)F)c3)o2)C(=O)c2ccc(-c3ccccc3)cc2)c2cc(OCCCO)ccc2N1C(=O)Cc1ccc(OC)cc1 (stereo not given in full) | 0.365 | -0.338 | -0.1 | -0.394 | -0.654 | -0.61 | -0.663 | -0.981 (inactive) | 0.258 | -0.0324 | -0.305 | -0.933 (inactive) | -1.88 (inactive) | -0.82 (inactive) | -0.0364 | 1.84 (inactive)
7 | C=C(COC)C(=O)CC[C@@H](OC(=O)c1ccccc1-c1ccccc1C(=O)O)c1cccc(OCCO)c1 | -0.124 | 0.098 | -0.14 | 0.457 | -0.66 | 0.691 | 0.137 | 0.658 (inactive) | -0.0665 | -0.0645 | 0.437 | 0.586 (inactive) | -1.51 (inactive) | -0.409 (inactive) | 0.132 | 0.826 (inactive)
8 | C=CC[C@]1(C(=O)N2CCCCC2)COC(c2ccc(OCCCO)cc2)=N1 | 0.892 | 0.586 | -0.153 | -1.44 | -1.58 | 1.05 | 0.796 | -2.05 (inactive) | -0.329 | -0.251 | 0.517 | -0.485 (inactive) | -5.08 (inactive) | -2.75 (inactive) | 2.43 | 1.16 (inactive)
9 | COCCCNC(=O)[C@@]1(C)c2ccccc2C(=O)N(Cc2cc(F)cc(C(F)(F)F)c2)[C@H]1c1ccc(CO)cc1 | 1.57 | -0.12 | -0.145 | -0.103 | -1.19 | 0.595 | 1.45 | -1.65 (inactive) | -0.738 | -0.196 | 0.851 | 1.65 (inactive) | -0.351 (inactive) | 0.459 (inactive) | 2.32 | 0.985 (inactive)
10 | COCCCN1C(=O)[C@@]2(Cc3ccccc31)c1ccccc1C(=O)N(Cc1ccccc1Cl)[C@H]2c1ccc(CO)cc1 | 0.218 | -0.272 | -0.201 | -0.273 | -0.773 | -0.592 | -0.983 | 0.448 (inactive) | 0.009 | 0.0274 | 0.952 | -0.403 (inactive) | -1.49 (inactive) | -1.46 (inactive) | 1.22 | 2.9 (inactive)
